Potency and outcome data for 52 compounds are collected here from PubChem BioAssay (NCATS).

Assay [1] is described as follows: Primary qHTS for inhibitors of nuclear receptor binding SET domain protein 2 (NSD2) in an isogenic RCH-ACV NSD2 p.E1099K mutant (9B) (AID 1645876). Further: nearly all actives have a fitted effect of over 70% in size. Further: potency means the concentration at half of the fitted maximal effect.
A short description of assay [2]: Primary qHTS for inhibitors of nuclear receptor binding SET domain protein 2 (NSD2) in an RCH-ACV wild type WT cells (2C) (AID 1645877). Further: nearly all actives have a fitted effect of over 70% in size. Further: potency means the concentration at half of the fitted maximal effect.
A further assay deals with Papain (Carica papaya) (UniProt P00784). Nature of the assay: Primary qHTS assay for inhibitors of the protease papain (AID 1645873).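 Further: papain turnover of Z-FR-AMC read as the AMC fluorescence gain over 10 min.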
Assay [3] addresses Metallo-beta-lactamase type 2 (Klebsiella pneumoniae) (UniProt C7C422). The experiment in a line: qHTS to identify inhibitors of the New Delhi Metallo-beta-lactamase (NDM): assay validation screen against the NCATS LOPAC Collection (AID 1794843).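 Further: nitrocefin turnover by NDM-1 measured as 485 nm absorbance at plateau.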 In short, it runs like this:
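Nitrocefin hydrolysis (50 uM substrate stock) by NDM-1, 2 nM final, was followed by 485 nm absorbance after compound preincubation; buffer was 50 mM HEPES pH 7.0, 1 uM ZnSO4, 0.01% Tween20.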

Assay [4] has as its target Glutathione peroxidase 1 (Homo sapiens) (UniProt P07203). The experiment in a line: Primary qHTS Assay for Inhibitors of Recombinant Selenoprotein Glutathione Peroxidase 1 (GPX1) (AID 1845191). Further: nearly all actives have a fitted effect of over 65% in size. An outline of the steps:
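Recombinant GPX1 (10 nM final) was preincubated with compound for 30 min at room temperature, then reacted with 1 mM GSH, 0.5 mM CHP, 0.5 mM NADPH and 100 nM glutathione reductase; NADPH fluorescence (340/450 nm) was read at 0 and 15 min.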

Assay [5] concerns the target Phospholipid hydroperoxide glutathione peroxidase GPX4 (Homo sapiens) (UniProt P36969). The experiment in a line: Primary qHTS Assay for Inhibitors of Recombinant Selenoprotein Glutathione Peroxidase 4 (GPX4) (AID 1845192). Further: nearly all actives have a fitted effect of over 65% in size. In short, it runs like this: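 GR-coupled readout: 100 nM GR, 1 mM GSH, 0.5 mM NADPH; NADPH fluorescence (ex 340/em 450 nm) read at t=0 and after 15 min RT. GPX4 200 nM, preincubated 30 min with compound; substrate 0.5 mM CHP.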

Assay [6] is described as follows: NCATS anti-infectives library activity on the primary C. elegans qHTS viability assay (AID 1745855; calls by dose curve). The settings on record: C. elegans worm area imaging, day 7; at 41.8 µM (top of the series) unless noted. An outline of the steps: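 Viability is taken from GFP fluorescence of PE254-GFP-FLuc C. elegans imaged by laser cytometry over 7 days. Ten L1 worms per well grow at 21 °C on TOP10 E. coli capsules with titrated compound; levamisole marks toxicity.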

A short description of assay [7]: NCATS anti-infectives library activity on HEK293 viability as a counter-qHTS vs the C. elegans viability qHTS (AID 1745854). In short, it runs like this:
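HEK293 cells, 1500 per well, exposed 24 hr at 37C in 5% CO2 to compounds in a 1:5 titration, up to 41.7 uM final. Viability read as CellTiter-Glo luminescence after 10 min at room temperature.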

Assay [8] can be described thus: Viability counterscreen for antagonist of constitutive androstane receptor (CAR) against the NCATS DSHEA and TCM libraries (AID 1794837).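 Further: compound exposure lasted 24 h before viability reading.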 In short, it runs like this: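 Cells: HepG2 line carrying CYP2B6 reporter and hCAR, seeded and attached 5 h. Then pin-transferred test substances plus agonist CITCO at 48 uM final; 24 h incubation; fluorogenic viability reagent, 1 h.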

Assay [9] can be described thus: Viability counterscreen for agonist of constitutive androstane receptor (CAR) against the NCATS DSHEA and TCM libraries (AID 1794838).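 Further: HepG2 cells with CYP2B6 reporter and hCAR plus 0.75 µM PK11195 antagonist.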 In short, it runs like this: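 Cell health was measured as CellTiter-Fluor signal in HepG2-CYP2B6-hCAR cells treated for 24 h with substances alongside the hCAR antagonist PK11195 (0.75 uM final).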
In assay [10] the target is Nuclear receptor subfamily 1 group I member 3 (Homo sapiens) (UniProt Q14994). Nature of the assay: Primary qHTS for agonist of constitutive androstane receptor (CAR) against the NCATS DSHEA and TCM libraries (AID 1794839).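 Further: HepG2 cells expressing human CAR with a CYP2B6 reporter plus PK11195 antagonist; luciferase reporter luminescence read with ONE-Glo.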 An outline of the steps:
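qHTS, agonist mode: HepG2-CYP2B6-hCAR, 2,500 cells/well, 5 h attach; cpds + PK11195 0.75 µM final; 24 h, 37 °C, 5% CO2. Readouts: CellTiter-Fluor (405/540 nm), then ONE-Glo luminescence.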

A short description of assay [11]: HepG2 viability counterscreen (readout 2: ATP content) against the NCATS DSHEA and TCM libraries (AID 1794840). In short, it runs like this: (§1)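 Same wells read twice: first fluorescence from cleaved GF-AFC substrate (25 uM final, 30 min, 37C) for live-cell protease, then CellTiter-Glo luminescence after 30 min at room temperature for ATP. HepG2 cells were exposed ~24 h to substances.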

Assay [12] in a line: HepG2 viability counterscreen (readout 1: protease activity) against the NCATS DSHEA and TCM libraries (AID 1794841).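 Further: cells exposed to compounds for about 24 h before the protease read.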 In short, it runs like this: as §1
In assay [13] the target is Luciferin 4-monooxygenase (Photinus pyralis) (UniProt P08659). Nature of the assay: Primary firefly luciferase (FLuc) qHTS assay for identification of artifact compounds. (AID 1845220). Further: nearly all actives have a fitted effect of over 60% in size. The settings on record: outcome: dose series up to 54.1 µM. In short, it runs like this: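 Reaction readout was CCD-imaged luminescence, taken 5 min after adding 10 nM purified firefly enzyme to compound-treated wells holding 10 uM luciferin and ATP in pH 7.6 buffer.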

SMILES strings stand for the structures. Values joined by “and” are separate entries in the source; they are usually repeats but may differ in a detail not shown here. Equal entries are not always repeated. Values without a mark were called inactive. Records with an inconclusive call do not appear. Active and inactive are the calls of the source. Unless noted, the call rests on the fitted dose curve; in most records, active means well fitted curve in the direction sought with a large enough effect; inconclusive means small, poorly fitted or top-dose-only effect, or another doubt; inactive means no such curve, though single readings can be large; an effect the other way counts as inactive or inconclusive.

Phospholipid hydroperoxide glutathione peroxidase GPX4 (Homo sapiens), sequence (P36969 whole entry, looked up): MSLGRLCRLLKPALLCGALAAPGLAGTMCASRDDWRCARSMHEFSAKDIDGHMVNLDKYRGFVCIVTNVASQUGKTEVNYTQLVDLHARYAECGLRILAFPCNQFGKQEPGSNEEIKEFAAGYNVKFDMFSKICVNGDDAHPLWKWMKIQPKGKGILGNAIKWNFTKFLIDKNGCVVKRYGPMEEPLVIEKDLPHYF
Glutathione peroxidase 1 (Homo sapiens), sequence (P07203 whole entry, looked up): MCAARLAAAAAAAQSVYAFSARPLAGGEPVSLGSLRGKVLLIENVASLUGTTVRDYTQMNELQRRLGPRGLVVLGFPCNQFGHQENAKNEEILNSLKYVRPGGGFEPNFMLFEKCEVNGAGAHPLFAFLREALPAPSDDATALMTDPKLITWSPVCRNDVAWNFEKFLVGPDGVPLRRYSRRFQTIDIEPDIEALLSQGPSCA
Metallo-beta-lactamase type 2 (Klebsiella pneumoniae), sequence (C7C422 whole entry, looked up): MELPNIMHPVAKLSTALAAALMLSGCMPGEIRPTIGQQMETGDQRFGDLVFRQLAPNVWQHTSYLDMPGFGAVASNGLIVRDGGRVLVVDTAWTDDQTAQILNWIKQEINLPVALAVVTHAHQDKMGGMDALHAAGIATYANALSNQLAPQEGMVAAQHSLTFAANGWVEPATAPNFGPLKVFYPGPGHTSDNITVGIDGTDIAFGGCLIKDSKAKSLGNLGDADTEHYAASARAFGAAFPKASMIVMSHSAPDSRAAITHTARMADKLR
Papain (Carica papaya), sequence (P00784 whole entry, looked up): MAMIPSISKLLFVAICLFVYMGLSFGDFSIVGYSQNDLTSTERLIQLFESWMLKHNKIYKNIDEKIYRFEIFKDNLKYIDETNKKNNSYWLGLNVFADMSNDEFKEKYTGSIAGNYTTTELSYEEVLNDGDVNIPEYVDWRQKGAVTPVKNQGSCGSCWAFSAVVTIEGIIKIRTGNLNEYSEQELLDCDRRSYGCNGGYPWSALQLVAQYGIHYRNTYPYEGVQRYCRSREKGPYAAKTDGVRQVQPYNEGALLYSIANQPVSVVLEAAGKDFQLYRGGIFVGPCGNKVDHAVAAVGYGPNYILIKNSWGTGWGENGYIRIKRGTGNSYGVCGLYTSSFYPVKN
Nuclear receptor subfamily 1 group I member 3 (Homo sapiens), sequence (Q14994 whole entry, looked up): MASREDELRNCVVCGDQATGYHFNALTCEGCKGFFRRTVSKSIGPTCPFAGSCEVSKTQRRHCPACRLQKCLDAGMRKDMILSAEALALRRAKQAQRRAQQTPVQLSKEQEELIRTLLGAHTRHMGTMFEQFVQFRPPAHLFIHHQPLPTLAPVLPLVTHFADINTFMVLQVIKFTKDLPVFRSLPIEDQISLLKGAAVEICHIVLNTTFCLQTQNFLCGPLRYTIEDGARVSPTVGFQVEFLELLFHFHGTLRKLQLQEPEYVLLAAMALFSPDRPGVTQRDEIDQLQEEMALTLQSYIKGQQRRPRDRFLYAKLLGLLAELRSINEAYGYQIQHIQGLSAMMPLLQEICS

In the case of `COc1ccc(CCN(C)CCCN2CCc3cc(OC)c(OC)cc3CC2=O)cc1OC`, the Potency result in [1] and in assay [2] was “inactive” throughout.
For `CCCCNC(=O)NS(=O)(=O)c1ccc(N)cc1`, the Potency entry in assay [1] and in [2] was “inactive” in each case.
Consider `COP(=O)(OC)OC(c1ccc(Cl)cc1)P(=O)(OC)OC` (stereo unspecified), for which the Potency result in [1] and in [2] was “inactive” each time.
As to `O=C(O)C(Cc1cc(I)c(O)c(I)c1)c1ccccc1` (stereo unspecified), the Potency result in [1] is “inactive”.
For the compound `CC(=O)Nc1ccc(OCC(O)CNC(C)C)cc1` (stereo unspecified), the Potency entry in [1] and in assay [2] was “inactive” each time.
For the compound `CCN(CC)CCNC(=O)COc1ccc(OC)cc1`, the Potency entry in assay [1] and in assay [2] was “inactive” throughout.
`CCOC(=O)[C@H](CCc1ccccc1)N[C@@H](C)C(=O)N1[C@H](C(=O)O)C[C@H]2CCCC[C@@H]21`: the result (with Papain (Carica papaya); in assay [3]) was inactive. Besides, the Potency entry in [4] and in assay [5] was “inactive” each time.
Turning to `O=C(O)c1ccc(S(=O)(=O)N(Cl)Cl)cc1`, the Potency entry in [1] and in [2] was “inactive” in each case.
Turning to `FC1(F)C(F)(F)C(F)(F)C2(F)C(F)(F)C(F)(F)C(F)(F)C(F)(F)C2(F)C1(F)F` (stereo unspecified), the Potency result in [1] and in assay [2] was “inactive” throughout.
On to `CC(C)(C)NC[C@H](O)COc1nsnc1N1CCOCC1`, for which the outcome (with Papain (Carica papaya); in [3]) was inactive. Also, the Potency result in assay [1], in assay [2], in [4] and in assay [5] was “inactive” each time.
As for `Cc1ncc(CO)c(C=O)c1O`, the Potency result in assay [1] and in assay [2] was “inactive” in each case.
For `O=C(CN1CCN(Cc2ccc3c(c2)OCO3)CC1)N1c2ccccc2Sc2ccccc21`, the Potency result in assay [1] was “inactive”.
Same read-out and setting: the result for `Cc1cn([C@H]2C[C@H](F)[C@@H](CO)O2)c(=O)[nH]c1=O` reads “inactive”.
In the case of `O=C(NCCc1c[nH]c2ccccc12)c1cccnc1`, the Potency result in assay [1] and in [2] was “inactive” throughout.
Take `CCCCOC(=O)CC(CC(=O)OCCCC)(OC(C)=O)C(=O)OCCCC`: the Potency entry in [1] was “inactive”.
As for `CCCCCCCCOc1ccc(C(=O)c2ccccc2)c(O)c1`, the Potency entry in assay [1] and in assay [2] was “inactive” in each case.
Consider `C/C=C/C=N/NC(=O)c1ccncc1`, for which the Potency entry in assay [1] is “inactive”.
On to `Cc1cccc(C)c1NC(=O)c1ccccc1C(=O)O`, for which the Potency result in assay [1] and in [2] was “inactive” in each case.
`CCCCCCCC/C=C\CCCCCCCCN`: the Potency entry in [1] is “inactive”.
As for `COc1ccccc1N1CCN(CCCCNC(=O)c2ccc(-c3ccc(C(C)=O)cc3)cc2)CC1`, in assay [1], the Potency result was “inactive”.
For the compound `C[C@@H](O)[C@H]1C(=O)N2C(C(=O)O)=C([C@H]3CCCO3)S[C@H]12`, the Potency entry in assay [1] and in [2] was “inactive” in each case.
For `OC(C#CCN1CCCC1)(c1ccccc1)c1ccccc1`, the Potency entry in assay [1] and in assay [2] was “inactive” throughout.
For the compound `CCCCCCCCNC(C)C(O)c1ccc(SC(C)C)cc1` (stereo unspecified), the Potency was 10.6 µM (active) in assay [1] and 7.5 µM (active) in assay [2].
Taken in the same sequence, the figures for `CC(C)(C)CC(C)(C)c1ccc(O)c(-n2nc3ccccc3n2)c1` were “inactive” and “inactive”.
Taken in the same sequence, the figures for `NC(=O)n1c(O)c(C(=O)c2cccs2)c2cc(Cl)ccc21` were “inactive” and “inactive”.
Regarding `N#CCC(=O)NN`, the Potency entry in assay [1] was “inactive”.
With `CN1CCN(CCC(=O)N2c3ccccc3Sc3ccc(C(F)(F)F)cc32)CC1`, the Potency in assay [1] is 15 µM (active); in assay [2] it was 23.7 µM (active).
In the case of `CCNC(=O)NCc1cccc(Cl)c1`, the Potency entry in assay [1] is “inactive”.
As to `Cc1cccc(C)c1NC(=O)CN1CCCCCC1`, the Potency entry in assay [1] and in assay [2] was “inactive” each time.
Take `CC(=O)NCCCCCC(=O)O`: the Potency result in assay [1] and in assay [2] was “inactive” throughout.
Regarding `CCCCCCCCCCCCCC[N+](C)(C)Cc1ccccc1`, the figures for the Potency in [1] and in assay [2] were 0.335 µM (active) and 0.237 µM (active), respectively.
As for `CN=C(N)NCCC[C@H](N)C(=O)O`, the compound was called inactive (with Papain (Carica papaya); in assay [3]). The Potency result in [4] and in assay [5] was “inactive” in each case.
With `NC(N)=NCc1cccc(I)c1`, the compound was called inactive (with Papain (Carica papaya); in assay [3]). For the same compound, the Potency entry in [4] and in assay [5] was “inactive” in each case.
Consider `Cc1cc(-c2ccccc2)nnc1NCCN1CCOCC1`, for which the Potency entry in assay [1] and in assay [2] was “inactive” throughout.
In the case of `COc1ccc2c(c1)c1c3n2CCN(C)C3=NCC1`, the Potency entry in assay [1] and in assay [2] was “inactive” in each case.
In the case of `CC(=O)Oc1ccc(C)cc1`, the Potency entry in [1] and in assay [2] was “inactive” in each case.
Regarding `O=C(O)Cc1csc(-c2ccc(Cl)cc2)n1`, the Potency entry in assay [1] and in assay [2] was “inactive” each time.
Take `O=C1C(=O)c2ccccc2C(O)=C1C1CCC(c2ccc(Cl)cc2)CC1` (stereo unspecified): the result in assay [6] was inactive.
On the same count and under the same terms, the result for `O=C(O)CCc1nc2ccccc2[nH]1` reads “inactive”.
For `CC(=O)O[C@]1(C(C)=O)CC[C@H]2[C@@H]3C=C(C)C4=CC(=O)CC[C@]4(C)[C@H]3CC[C@@]21C`, the compound was classed as inactive in [7].
Same read-out and setting: the result for `CCCCCCCCCCC[C@@H](C[C@@H]1OC(=O)[C@H]1CCCCCC)OC(=O)[C@H](CC(C)C)NC=O` reads “inactive”.
For the compound `CCCCCCCCCCCCCCCC(=O)O`, the compound was called inactive in [8], in [9], in assay [10], in assay [11] and in assay [12].
Regarding `OC1C(O)C(O)C(O)C(O)C1O` (stereo unspecified), the compound was classed as inactive in assay [11] and in assay [12].
For the compound `OCCOCCN1CCN(C2=Nc3ccccc3Sc3ccccc32)CC1`, the Potency entry in [1], in assay [2], in [4] and in [5] was “inactive” throughout.
Regarding `CCOc1ccc(NC(C)=O)cc1`, the Potency result in [1], in [2], in [4] and in assay [5] was “inactive” each time.
As to `NCCNC(=O)c1ccc(Cl)cn1`, the Potency entry in assay [1], in [2] and in assay [5] was “inactive” each time.
For `Nc1ccc(S(=O)(=O)Nc2cnc3ccccc3n2)cc1`, the Potency entry in [1], in assay [2] and in assay [5] was “inactive” throughout.
For the compound `Cc1c(-c2ccccc2)oc2c(C(=O)OCCN3CCCCC3)cccc2c1=O`, the Potency entry in assay [1], in assay [2], in assay [4] and in [5] was “inactive” throughout.
On to `CC(C)(C)NCC(O)COc1cccc2c1C[C@H](O)[C@H](O)C2` (stereo partly specified), for which the Potency entry in [1], in assay [2], in [4] and in [5] was “inactive” in each case.
For `CCO[C@@H]1O[C@H](C(COCc2ccccc2)OCc2ccccc2)[C@H](OCc2ccccc2)[C@H]1O` (stereo partly specified), the Potency was 23.7 µM (active) in [1] and 21.1 µM (active) in assay [2]. Also, the Potency entry in assay [4] and in [5] was “inactive” each time.
`C[N+]12CCC(CC1)C(OC(=O)C(O)(c1ccccc1)c1ccccc1)C2` (stereo unspecified): the Potency result in assay [1], in assay [2], in [4] and in assay [5] was “inactive” in each case.
In the case of `CC[C@]12CCCN3CCc4c(n(c5ccccc45)C(=O)C1)[C@@H]32`, the Potency was 8.41 µM (active) and 8.17 µM (active) in assay [1]; 5.96 µM (active) in [2]. The Potency result in assay [4] and in [5] was “inactive” each time. Besides, the compound was called inactive in [13].
